The results in this text go back to PubChem BioAssay.

For the experiment, the system named is Inhibin beta A chain (activin A). The experiment can be described thus: small molecules binding activin A – biochemical, small-molecule microarray, 635 nm fluorescence scan, primary screen (AID 1107).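 Also: mouse activin A protein probed at 4.33 µg/mL on printed slides; score merges bound-protein fluorescence near 667 nm with spot signal-to-noise.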 The conditions noted are these: INHBA, higher = more signal.
In the case of `Cc1ccccc1C(O)C1C=CC2C(=O)N(C)C(=O)C2N1Nc1ccccc1` (centres undefined), the composite z-score was found to be 1.16.
In the case of `COc1cc(CO)ccc1OC(C)=O`, the composite z-score is 0.167.
For the compound `CC(=CC1CCCCC1)[C@@H](NC(=O)c1ccc(C(F)(F)F)cc1)c1ccc(-c2ccccc2)cc1`, the composite z-score came out at 1.03.
In the case of `COc1ccc([Si](C)(C)[C@H]2[C@H](CCn3cc([C@H](O)c4ccccc4)nn3)O[C@@]3(C(=O)N(Cc4cccc(N5CCC5=O)c4)c4ccccc43)[C@@H]2C)cc1` it was 0.714; in that of `CCCC[C@H]1OB(O)C[C@H]2C1=C(C)C[C@H]1C(=O)N(Cc3ccccc3)C(=O)[C@H]12`, 0.181.
The compound `CC(C)NC(=O)[C@@H]1c2ccccc2C(=O)N(Cc2ccccc2)[C@H]1c1ccc(CO)cc1` came in with a composite z-score of -0.212.
To `[N-]=[N+]=NCc1ccccc1C[C@]1(C(=O)NCC(O)CO)N=C(c2ccc(OCCCO)cc2)O[C@H]1c1ccccc1N=[N+]=[N-]` (some centres undefined) belongs 0.967; to `C=CCC(OC(C)=O)[C@@H]1[C@@H](N(Cc2ccc(-c3ccccc3)cc2)C(=O)Cc2ccc(F)cc2)c2cc(OCCCO)ccc2N1C(=O)c1ccc2ccccc2n1` (some centres undefined), 1.27; to `CO[C@H]1O[C@H](CO)[C@@H](OC(=O)Nc2ccc(Oc3ccccc3)cc2)[C@H](OC(=O)Nc2ccccc2)[C@H]1OC(=O)Nc1ccccc1`, 0.185.
To `CC(C)C(O)C1C=CC2C(=O)N(c3ccccc3)C(=O)C2N1Nc1ccc(C#N)cc1` (centres undefined) belongs 0.942.
`CC(C)c1ccc(NN2C(C(O)c3c(F)cccc3Cl)C=CC3C(=O)N(c4ccccc4)C(=O)C32)cc1` (centres undefined) yielded a composite z-score of 0.945.
With `O=C(NCc1ccccc1)[C@]1(CCS(=O)(=O)c2ccccc2)N=C(c2ccc(OCCCO)cc2)O[C@@H]1c1ccccc1`, the composite z-score worked out at 0.604.
In the case of `COc1ccc([Si](C)(C)[C@H]2[C@H](CCn3cc(CCO)nn3)O[C@@]3(C(=O)N(Cc4ccc(N5CCOC5=O)cc4)c4ccccc43)[C@@H]2C)cc1` it was 0.766; in that of `COCCOC(=O)N1C(=O)[C@@]2(c3cc(C#CC4=CCCCC4)ccc31)[C@H](C(=O)N1CCc3cc(OC)c(OC)cc3C1)[C@H]1C(=O)O[C@H](c3ccccc3)[C@H](c3ccccc3)N1[C@@H]2c1ccccc1OCCO`, 0.59.
In the case of `Cc1ccccc1C(O)C1C=CC2C(=O)N(C)C(=O)C2N1N1CCCCC1` (centres undefined) it was 1.28.
Compound `CCCCC(O)C1C=CC2C(=O)N(C3CCCCC3)C(=O)C2N1Nc1ccc(OC)cc1` (centres undefined) yielded a composite z-score of 0.943.
As for `O=C(CCN1CCOCC1)c1cccc(O)c1`, the composite z-score worked out at 1.53.
With `C=C(COC)C(=O)CC[C@@H](OC(=O)c1cccnc1)c1ccc(CO)o1`, the composite z-score is 1.58.
To `O=C1c2ccccc2[C@@]2(Cc3ccccc3N(Cc3ccccc3)C2=O)[C@H](c2ccc(CO)cc2)N1C1CCCCC1` belongs 0.784; to `Cc1ccc(S[C@]2(C(=O)NC3CC3)CC(=O)N(C3CCCCC3)[C@@H]2c2ccc(CO)cc2I)cc1`, 0.0315.
`CCOC(=O)C[C@H]1[C@H](OC(=O)c2ccccc2-c2ccccc2)[C@@H](NC(=O)c2ccc3ccccc3c2)c2cc(OCCCO)ccc2N1C(=O)c1ccc2ccccc2n1` returned a composite z-score of 0.282.
To `C[C@H]1NC(=O)[C@H](Cc2ccccc2)NC(=O)[C@@]23C(=O)N[C@@H](Cc4ccccc4)C2[C@H](C)[C@@]2(C)O[C@H]2C3/C=C/C/C=C\CNC1=O` (some centres undefined) belongs 1.45; to `COC(=O)C(CC#Cc1ccc2c(c1)[C@]1(C(=O)N2)[C@H](C(=O)NC[C@H](O)c2ccccc2)[C@H]2C(=O)O[C@H](c3ccccc3)[C@H](c3ccccc3)N2[C@@H]1c1ccc(OCCO)cc1)C(=O)OC`, 1.21; to `COC(=O)[C@]1(Cc2ccccc2N=[N+]=[N-])N=C(c2ccc(OCCCO)cc2)O[C@@H]1c1ccccc1N=[N+]=[N-]`, 0.755.
To `COCCOC(=O)N1C(=O)[C@@]2(c3cc(C#CCCO)ccc31)[C@H](C(=O)NC[C@H](O)c1ccccc1)[C@H]1C(=O)O[C@H](c3ccccc3)[C@H](c3ccccc3)N1[C@@H]2c1ccc(O)cc1` belongs -0.0769; to `C=CCC(OC(C)=O)[C@@H]1[C@@H](N(Cc2cccc3ccccc23)C(=O)c2cccc3ccccc23)c2cc(OCCCO)ccc2N1C(=O)c1ccc2ccccc2n1` (some centres undefined), 1.45; to `O=C1C2C=CC(C(O)c3ccc(B(O)O)cc3)N(Nc3ccccc3)C2C(=O)N1c1ccccc1` (centres undefined), 1.16.
Take `C=C[C@H](COC(C)=O)N(Cc1ccc(OC(C)=O)c(OC)c1)S(=O)(=O)c1ccc(Br)cc1`: the composite z-score worked out at 0.426.
To `CC(C)Cc1ccc(CN2CC[C@@H](NS(=O)(=O)c3ccccc3)C2)cc1` belongs 0.298.
